# Source: PubChem BioAssay (NCI)
# This is part of a sample that, as a whole, favours compounds with a hit. Of some 83,000 tested, about 20% had one in any assay.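 Cell lines were cultured in 96-well plates, exposed to a single compound concentration, and assessed for percent growth 48 hours later.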 Values without a mark were called inactive. Activity calls are given as the source filed them. Rule for the calls: active = growth percent below 10; inactive = the rest.
# Columns and labels:
# Assay in all cases: NCI-60 one-dose screen, 48 h (100 = growth as untreated, 0 = no growth, -100 = all killed)
# Settings in all cases: 10 µM unless noted
# [1] = test system: SK-MEL-2 melanoma
# [2] = test system: EKVX NSCLC
# [3] = test system: SN12C renal
# [4] = test system: TK-10 renal
# [5] = test system: ACHN renal
# [6] = test system: CAKI-1 renal
# [7] = test system: CCRF-CEM leukemia
# [8] = test system: MOLT-4 leukemia
# [9] = test system: A498 renal
# [10] = test system: UO-31 renal
Compound,growth [1],growth [2],growth [3],growth [4],growth [5],growth [6],growth [7],growth [8],growth [9],growth [10] [%]
COc1ccc(/C=C\c2cc(OC)c(OC)c(OC)c2)cc1OC(=O)c1cccc(Cn2cc(CCOC(=O)[C@H](N)Cc3cn(C)c4ccccc34)nn2)c1,51.1%,47.2%,38.5%,79.6%,26.6%,34.4%,10.2%,6.32% (active),–,–
COC(=O)c1ccc(Cn2cnc3c(N)ncnc32)cc1,90.8%,102%,102%,86.3%,101%,103%,102%,93.2%,104%,–
CC/C=C\C[C@H](O)C/C=C1/C(=O)C=C[C@@]1(C)C/C=C\CCCC(=O)OC,103%,104%,–,95.9%,101%,96.9%,108%,94.4%,97.3%,92.1
O=c1cc(CSc2nnc(SCc3cc(=O)oc4c3ccc3ccccc34)o2)c2ccc3ccccc3c2o1,87.8%,94.7%,–,98.8%,102%,97.4%,105%,98%,98.9%,81.2
C/C1=C\CC[C@@]2(C)O[C@H]2[C@H]2OC(=O)C(CN3CCN(CC4C(=O)O[C@H]5[C@H]4CC/C(C)=C/CC[C@@]4(C)O[C@@H]54)CC3)[C@@H]2CC1 (stereo not given in full),107%,96.8%,–,89.7%,87.1%,94%,58%,84.3%,114%,96.7
Cc1ccc(NC(=O)C2CCC(CN3CCN(C)CC3)CC2)cc1Nc1nccc(-c2cccnc2)n1 (stereo not given),112%,97.6%,91.9%,121%,–,95.5%,109%,89.8%,89.6%,–
Nc1ccn(-c2ccc(Br)cc2)c(=O)n1,87.9%,95.8%,115%,113%,111%,87.2%,-23.5% (active),107%,99.5%,–
O=S(=O)(Nc1ccc(Cl)c(F)c1)c1ccc(-c2cnc(C3CC3)o2)cc1,31.9%,34.4%,47.6%,45.5%,47.5%,32.1%,19.9%,28.6%,-16.1% (active),–
COc1ccc2c(c1)c(-c1nonc1-c1cn(C)c3ccccc13)cn2C,41.4%,51.7%,47.8%,59.2%,48.6%,30.1%,25.7%,30.2%,3.63% (active),–
Cc1ccccc1COc1ccc(-c2ccnn2-c2ccc(Cl)cc2)cc1,39.2%,77%,67.6%,83.8%,–,59.7%,42.4%,26.3%,57.5%,–
COc1cc2c(cc1-c1c(C)noc1C)ncc1nc(-c3ccccn3)n([C@H](C)COC(F)F)c12,76.3%,59%,62.8%,33%,40.1%,34.2%,41%,44.4%,-12.2% (active),–
CC1=NN(c2nc(-c3ccc(Cl)cc3)c(C#N)c(N3CCOCC3)n2)C(=O)C1,87.1%,88.8%,88.5%,117%,73.6%,70.1%,85.9%,92.1%,58%,–
CCOc1nc(-c2ccccc2)cc2c(O)c(C(=O)N/N=C/c3ccc(O)cc3O)[nH]c(=O)c12,-8.71% (active),36.2%,39.1%,52.1%,–,8.55% (active),-33.9% (active),17.3%,65.3%,–
O=C(N(c1ccccc1)c1ccccc1)n1ccc2nc(Cl)nc(Cl)c21,58.6%,63.3%,53.8%,73.7%,65.2%,53.4%,16%,37.1%,81%,–
CCOC(=O)c1csc(NC(=O)COc2cccc(/C=C3\CSc4ccccc4C3=O)c2)n1,-49.8% (active),-36.2% (active),74.8%,68.6%,45.5%,–,-61.3% (active),-50.9% (active),115%,–
COc1ccc(-c2nc3cc(C(=O)Nc4cc(OC)c(OC)c(OC)c4)ccc3n2C2CCCCC2)cc1,95.6%,91.8%,91.7%,111%,93.2%,97.4%,94.3%,83.1%,113%,–
CC(=O)c1cc(C(=O)c2ccc3c(c2)Sc2ccccc2N3)n2ccccc12,20.3%,41.2%,–,59.2%,26.2%,24.1%,5.4% (active),13.9%,-11.9% (active),19.9
Cc1cc(C)c2nc3nc(C)cc(C)c3c(N)c2c1,30.4%,28.1%,24.9%,41.4%,5.3% (active),10.4%,42.3%,-18.6% (active),47%,–
Cc1ccc2c(c1)C(=O)/C(=C/c1cccc(OCC(=O)c3ccc(Cl)cc3)c1)CS2,58.2%,91.9%,88.4%,93%,99.6%,89.2%,-2.6% (active),19.1%,80.4%,–
c1ccc(-c2c(-c3ccccc3)[n+](Cc3ccc4ccccc4c3)c(-c3ccc(-c4nc5ccccc5s4)cc3)n2Cc2ccc3ccccc3c2)cc1,-88.7% (active),-93.4% (active),-86.7% (active),-80.9% (active),-96.8% (active),-89.5% (active),-14.8% (active),-51.9% (active),-97.4% (active),–
CC(C)(CCCN=C(N)Nc1ccc(Cl)cc1)c1ccc(F)cc1,94.6%,71.7%,–,72.4%,67.4%,74.7%,53.7%,37.7%,77.6%,58.5
Cn1nc(N)c2cc([C@@H]3Nc4ccc5[nH]ncc5c4[C@H]4C5CCC(C5)[C@@H]34)ccc21 (stereo not given in full),46.6%,47.1%,50.7%,80.4%,39.6%,40.9%,16.7%,20.1%,–,–
CCN(CC)c1ccc2c(c1)Oc1nc(N)c(C#N)c(N)c1C2Sc1ccc(SC)cc1 (stereo not given),-59.6% (active),-3.97% (active),-13.4% (active),-35.7% (active),-46.5% (active),–,-15.5% (active),-10.7% (active),90%,–
CCC([N+](=O)[O-])S(=O)(=O)c1ccc(C)cc1 (stereo not given),107%,110%,95.3%,102%,104%,–,99%,117%,103%,–
C(=N/Nc1ncc(-c2cc3cc(-c4ccccc4)ccc3o2)s1)/c1cccs1,99.7%,94.9%,87.6%,97.5%,97.9%,103%,97.5%,96.5%,32.5%,–
CC(=O)Nc1ccc(S(=O)(=O)Nc2cccc(-c3nc(-c4ccc(NC(=O)c5cccnc5)cc4Cl)no3)c2)cc1,35.9%,54.3%,41.3%,69.9%,81.2%,90.6%,23.3%,25.8%,36.9%,–
CC1=CC(C)(C)Nc2ccc(Cc3ccc4c(c3)C(C)=CC(C)(C)N4)cc21,90.6%,81.4%,97.1%,112%,93.8%,–,–,82.9%,109%,–
CN1C(=O)C2(SCC(C(=O)NCc3ccccc3)N2C(=O)C2CCCCC2)c2ccccc21 (stereo not given),81.8%,86.8%,102%,115%,104%,–,102%,78.7%,98.9%,–
Cc1ccc(C2=NN3C(C2)c2cc(Br)ccc2OC32CCN(Cc3ccccc3)CC2)o1 (stereo not given),100%,86.3%,91.5%,116%,98.7%,71.6%,80.3%,79.6%,105%,–
